Sampled rows, rich in hits. Any-hit rate of the full collection: about 1.5%.
PLCg1 inh = inhibitors of human phospholipase C gamma1 | P19174 | purified PLC-gamma1, fluorogenic substrate, fluorescence | inhibition, % at 12.2 µM | actives 0.84% (n = 370,000); in the data active = inhibition above about 9.5%
HGIII-sPLA2 inh = Inhibits HGIII-sPLA2 liposome hydrolysis, primary screen | Q9NZ20 | QFRET BODIPY PC-A2 liposome hydrolysis, fluorescence | inhibition, % at 12.2 µM | actives 0.56% (n = 370,000) | AID 743126;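 active = inhibition above mean plus 3 SD of compounds lying within the high and low control bounds, cut at about 19% in these data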
PLCb3 inh = blocks human PLC-beta3 enzyme activity | Purified PLC-beta3, fluorogenic substrate, fluorescence | inhibition, % at 12.2 µM | actives 0.18% (n = 370,000) | Q01970
Target sequence (Q01970 whole entry, looked up): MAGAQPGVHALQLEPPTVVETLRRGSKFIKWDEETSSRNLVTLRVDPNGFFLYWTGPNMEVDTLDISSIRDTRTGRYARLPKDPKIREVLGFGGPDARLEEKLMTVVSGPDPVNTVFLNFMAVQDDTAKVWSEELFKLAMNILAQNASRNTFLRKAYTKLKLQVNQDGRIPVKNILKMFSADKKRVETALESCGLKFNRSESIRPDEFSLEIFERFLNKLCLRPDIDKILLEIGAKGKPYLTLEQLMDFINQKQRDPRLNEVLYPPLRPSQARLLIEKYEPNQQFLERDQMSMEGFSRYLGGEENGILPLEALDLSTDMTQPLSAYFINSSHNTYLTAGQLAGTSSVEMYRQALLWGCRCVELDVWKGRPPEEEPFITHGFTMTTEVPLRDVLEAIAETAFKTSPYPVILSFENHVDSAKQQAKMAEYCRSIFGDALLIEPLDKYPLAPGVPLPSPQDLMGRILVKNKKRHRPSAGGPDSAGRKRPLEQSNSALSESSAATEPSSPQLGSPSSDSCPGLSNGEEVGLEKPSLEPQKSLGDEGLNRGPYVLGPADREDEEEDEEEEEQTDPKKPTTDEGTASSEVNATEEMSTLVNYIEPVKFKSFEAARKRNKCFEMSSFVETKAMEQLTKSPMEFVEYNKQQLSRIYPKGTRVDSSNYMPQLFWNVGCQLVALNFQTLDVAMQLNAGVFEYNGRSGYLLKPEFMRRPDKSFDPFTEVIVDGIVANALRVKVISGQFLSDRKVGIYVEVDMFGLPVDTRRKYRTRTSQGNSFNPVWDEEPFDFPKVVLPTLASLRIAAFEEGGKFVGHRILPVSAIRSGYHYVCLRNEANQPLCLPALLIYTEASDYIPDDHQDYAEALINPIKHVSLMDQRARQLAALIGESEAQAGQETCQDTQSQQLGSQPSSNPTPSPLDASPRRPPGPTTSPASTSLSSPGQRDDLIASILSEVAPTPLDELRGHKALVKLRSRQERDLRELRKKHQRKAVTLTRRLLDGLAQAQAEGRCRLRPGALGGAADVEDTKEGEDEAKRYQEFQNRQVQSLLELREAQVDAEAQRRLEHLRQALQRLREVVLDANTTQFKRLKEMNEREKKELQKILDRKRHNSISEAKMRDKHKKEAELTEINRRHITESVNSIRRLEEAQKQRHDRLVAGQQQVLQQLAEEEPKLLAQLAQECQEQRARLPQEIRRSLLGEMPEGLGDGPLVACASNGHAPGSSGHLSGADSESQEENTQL
DAGLB inh = diacylglycerol lipase beta (human) inhibition | Q8NCG7 | HEK293T DAGLB membrane lysate, EnzChek fluorogenic substrate | inhibition, % at 5.17 µM | actives 0.059% (n = 340,000); in the data active = inhibition above about 34%
PLCg1 ctr = PLC-gamma1 inhibition, counter-screen for PLC-beta3 hits | inhibition, % at 12.3 µM | purified PLC-gamma1, fluorogenic substrate, fluorescence | AID 743258 | shares compounds with PLCg1 inh | actives 3.1% (n = 3,300); in the data active = inhibition above about 9.5%
PLCbeta3 conf = human PLC-beta3 inhibition, confirmation; shares compounds with PLCg1 inh; purified PLC-beta3, fluorogenic substrate fluorescence; inhibition, % at 12.3 µM; actives 1% (n = 3,300); AID 743261
A number is an active result. Cut-off read from the data, not from the text of the source, unless noted: active = inhibition above about 11%; inactive = the rest.

What do the screens show for `Cn1nnc(NC(=S)NC(=O)c2cccs2)n1`?
PLCg1 inh: inactive; HGIII-sPLA2 inh: inactive; PLCb3 inh: inactive; DAGLB inh: inactive

What do the screens show for `O=C(COC(=O)/C=C/c1cccc(F)c1)NNC(=O)c1ccccc1`?
PLCg1 inh: 11; HGIII-sPLA2 inh: inactive; PLCb3 inh: inactive; DAGLB inh: inactive; PLCg1 ctr: inactive; PLCbeta3 conf: inactive

What do the screens show for `COC(=O)C[C@H]1CC[C@H]2[C@@H](COc3ccc(NC(=O)Nc4ccccc4)cc3C(=O)N2C)O1`?
PLCg1 inh: inactive; HGIII-sPLA2 inh: inactive; PLCb3 inh: inactive

What do the screens show for `CCCc1cc(=O)[nH]c(SCC(=O)Nc2c(C)cccc2C)n1`?
DAGLB inh: inactive

How did COC[C@H]1CCCN1c1ccc2c(c1)O[C@@H](COCc1ccccc1)CN([C@H](C)c1ccccc1)S2(=O)=O do in these assays?
PLCg1 inh: 10; HGIII-sPLA2 inh: inactive; PLCb3 inh: inactive; PLCg1 ctr: inactive; PLCbeta3 conf: inactive

What do the screens show for `Cc1cccc(NC2=C/C(=N/S(=O)(=O)c3cccs3)c3ccccc3C2=O)c1`?
PLCg1 inh: inactive; HGIII-sPLA2 inh: inactive; PLCb3 inh: inactive; DAGLB inh: inactive

How did Oc1c(N=NC(=S)Nc2ccccc2F)c2ccccc2n1Cc1ccccc1 do in these assays?
PLCg1 inh: inactive; HGIII-sPLA2 inh: inactive; PLCb3 inh: inactive; DAGLB inh: inactive

Results for S=C(SSC(=S)N1CCOCC1)N1CCOCC1 ?
PLCg1 inh: inactive; HGIII-sPLA2 inh: inactive; PLCb3 inh: inactive

Results for CCCC(=O)NC(c1ccco1)c1cc([N+](=O)[O-])c2cccnc2c1O (stereo not drawn) ?
PLCg1 inh: 14; HGIII-sPLA2 inh: inactive; PLCb3 inh: inactive; DAGLB inh: inactive; PLCg1 ctr: inactive; PLCbeta3 conf: inactive

Results for COc1ccc2c(c1)N[C@@](CCNC=O)(c1[nH]c3ccccc3c1CCNC=O)C2=O ?
PLCg1 inh: inactive; HGIII-sPLA2 inh: inactive; PLCb3 inh: inactive

Results for Cn1c(=O)oc2cc(S(=O)(=O)N3CCN(c4ccccc4)CC3)ccc21 ?
PLCg1 inh: 10.6; HGIII-sPLA2 inh: inactive; PLCb3 inh: inactive; DAGLB inh: inactive; PLCg1 ctr: inactive; PLCbeta3 conf: inactive

What do the screens show for `S=c1[nH]nc(-c2cccc(Cl)c2)n1Cc1ccccc1`?
PLCg1 inh: inactive; HGIII-sPLA2 inh: inactive; PLCb3 inh: inactive; DAGLB inh: inactive

How did N#C/C(=C\c1ccc(OCc2ccc(F)cc2)cc1)C(=O)Nc1cccc(C(=O)O)c1 do in these assays?
PLCg1 inh: 10; HGIII-sPLA2 inh: inactive; PLCb3 inh: inactive; DAGLB inh: inactive; PLCg1 ctr: inactive; PLCbeta3 conf: inactive

Results for COc1ccc(/C=N/NC(=S)Nc2ccccc2)cc1COc1ccc(F)cc1 ?
PLCg1 inh: 11; HGIII-sPLA2 inh: inactive; PLCb3 inh: 16; DAGLB inh: inactive; PLCg1 ctr: inactive; PLCbeta3 conf: inactive

How did O=C(NCc1ccc(F)cc1)Nc1nnc([C@@H]2C[C@H](O)[C@@H](CO)O2)s1 do in these assays?
PLCg1 inh: inactive; HGIII-sPLA2 inh: inactive; PLCb3 inh: inactive

Results for O=C(c1cccnc1)N1CCCC(Nc2ccc(F)cc2)C1 (stereo not drawn) ?
PLCg1 inh: 15; HGIII-sPLA2 inh: inactive; PLCb3 inh: inactive; DAGLB inh: inactive; PLCg1 ctr: inactive; PLCbeta3 conf: inactive

Results for Cc1cccc(C)c1OCc1cccc(C2Nc3ccccc3C(=O)N2Cc2ccco2)c1 (stereo not drawn) ?
PLCg1 inh: inactive; HGIII-sPLA2 inh: inactive; PLCb3 inh: inactive

Results for C=C1CCC2C(C)(C)CCC[C@]2(C)[C@H]1CC1=C(O)C(=O)C(CO)=CC1=O (stereo partly drawn) ?
PLCg1 inh: inactive; HGIII-sPLA2 inh: inactive; PLCb3 inh: inactive

What do the screens show for `COc1ccc(-c2nc(N)nc(C(F)(F)F)c2-c2csc(C)n2)c(O)c1`?
PLCg1 inh: 11; HGIII-sPLA2 inh: inactive; PLCb3 inh: inactive; DAGLB inh: inactive; PLCg1 ctr: inactive; PLCbeta3 conf: inactive

Results for O=C(N[C@@H]1CCCc2c1cnn2-c1ccc(F)cc1F)c1ccccn1 ?
PLCg1 inh: inactive; HGIII-sPLA2 inh: inactive; PLCb3 inh: inactive

Results for CC(=O)CC[C@H]1CC[C@]2(CCCN(C(=O)c3ccno3)C2)O1 ?
PLCg1 inh: inactive; HGIII-sPLA2 inh: inactive; PLCb3 inh: inactive

Results for COc1ccc(Cl)cc1S(=O)(=O)N(C)CC(=O)NCc1ccccn1 ?
PLCg1 inh: 9.6; HGIII-sPLA2 inh: inactive; PLCb3 inh: inactive; DAGLB inh: inactive; PLCg1 ctr: inactive; PLCbeta3 conf: inactive

How did CCn1c2ccccc2c2cc(C=NNC(=O)c3ccoc3C)ccc21 do in these assays?
PLCg1 inh: inactive; HGIII-sPLA2 inh: inactive; PLCb3 inh: inactive

How did C/C(=N\NC(=O)CSc1nnc(C)s1)c1ccc(O)cc1 do in these assays?
PLCg1 inh: 9.9; HGIII-sPLA2 inh: inactive; PLCb3 inh: inactive; DAGLB inh: inactive; PLCg1 ctr: inactive; PLCbeta3 conf: inactive

Results for CNC(=S)N(Cc1ccc(OC)cc1)C1CC(=O)N(c2ccc(Cl)cc2)C1=O (stereo not drawn) ?
PLCg1 inh: 9.6; HGIII-sPLA2 inh: inactive; PLCb3 inh: inactive; DAGLB inh: inactive; PLCg1 ctr: inactive; PLCbeta3 conf: inactive

What do the screens show for `COc1cc2c3cc1Oc1cc(ccc1O)C[C@@H]1c4c(cc(OC)c(O)c4Oc4ccc(cc4)C[C@@H]3N(C)CC2)CC[N+]1(C)C`?
PLCg1 inh: 12.6; HGIII-sPLA2 inh: inactive; PLCb3 inh: inactive; PLCg1 ctr: inactive; PLCbeta3 conf: inactive

Results for S=C(NCc1cccnc1)Nc1ccc(Cl)c(Cl)c1 ?
PLCg1 inh: inactive; HGIII-sPLA2 inh: inactive; PLCb3 inh: inactive; DAGLB inh: inactive

How did CCCNC(=O)c1cc(C2CCCCN2C(=O)c2ccc3c(c2)CCO3)on1 (stereo not drawn) do in these assays?
PLCg1 inh: 48; HGIII-sPLA2 inh: inactive; PLCb3 inh: inactive; PLCg1 ctr: inactive; PLCbeta3 conf: inactive

Results for COc1ccc(S(C)(=O)=O)cc1S(C)(=O)=O ?
PLCg1 inh: 9.5; HGIII-sPLA2 inh: inactive; PLCb3 inh: inactive; DAGLB inh: inactive; PLCg1 ctr: inactive; PLCbeta3 conf: inactive

How did O=C1NC(=S)SC1=Cc1ccccc1Cl do in these assays?
PLCg1 inh: inactive; HGIII-sPLA2 inh: inactive; PLCb3 inh: inactive; DAGLB inh: inactive

What do the screens show for `Cc1ccc(CN[C@@H]2CC[C@@]34CCCN3C(=O)CCC[C@H]4C2)o1`?
PLCg1 inh: inactive; HGIII-sPLA2 inh: inactive; PLCb3 inh: inactive

How did CCOC(=O)C(NC(=O)c1ccccc1F)(Nc1cc(C)on1)C(F)(F)F (stereo not drawn) do in these assays?
PLCg1 inh: inactive; HGIII-sPLA2 inh: inactive; PLCb3 inh: 12; DAGLB inh: inactive; PLCg1 ctr: inactive; PLCbeta3 conf: inactive

Bioassay records: PubChem BioAssay, The Scripps Research Institute Molecular Screening Center
